From PubChem BioAssay
Active and inactive are the calls of the source. Unless noted, how the calls were made is not given here.

How the values were obtained:
[1] = test system: Wnt5a (protein binding on small-molecule microarray); assay: Wnt5a binders on small-molecule microarray, primary screen, biophysical, 635/667 nm fluorescence (AID 1142); conditions: 635 nm fluorescence, higher = more signal;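 further: fluorescence read at 667 nm with signal to noise per printed feature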
[2] = cell viability in Huh7 cells, primary screen, cytotoxicity control for HCV replication inhibitor project, CellTiter-Glo luminescence, basal, 48 h (AID 1143); conditions: Huh7 HCV replicon, higher = more signal, called active from +8 up or from −8 down;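 further: Huh7 hepatoma cells carrying a hepatitis C replication reporter with no stimulus; test concentration not given here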
[3] = P. aeruginosa biofilm formation inhibitors, primary screen, PAO1 strain, BacTiter-Glo luminescence, LB-PBS (AID 1144); conditions: 12 h, higher = more signal
[4] = CREB reporter modulators without forskolin, primary screen, cell-based, PC12, CRE-LacZ reporter, unstimulated (AID 1145); conditions: no forskolin, luminescence, 4.5 h, higher = more signal, called active from +8 up or from −8 down
[5] = CREB reporter modulators under forskolin, primary screen, cell-based, PC12, CRE-LacZ reporter, forskolin-stimulated (AID 1146); conditions: luminescence, 4.5 h, higher = more signal, called active from +8 up or from −8 down;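 further: PC12 cells with 6xCRE LacZ reporter stimulated by forskolin 10 µM; beta-galactosidase reporter signal reflecting CREB driven transcription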
[6] = molecular target: Streptavidin (Streptomyces avidinii) (UniProt P22629); assay: streptavidin binders on small-molecule microarray, primary screen, artefact control for SMM compound annotation, biophysical, 635/667 nm fluorescence (AID 1147); conditions: streptavidin binding, higher = more signal;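 further: signal reflects streptavidin binding to arrayed compounds as a control protein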
[7] = small-molecule binders of probe aInhba, primary screen, biochemical, small-molecule microarray, 635/667 nm fluorescence (AID 1148); conditions: higher = more signal;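 further: score merges 667nm spot fluorescence with signal-to-noise for antibody binding to printed compounds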
[8] = molecular target: Torsin-1A (Homo sapiens) (UniProt O14656); assay: torsin A binders from cell lysate, primary screen, small-molecule microarray, wild-type, 635/667 nm (AID 1149); conditions: COS7 hTOR1A-WT lysate, 635 nm fluorescence, higher = more signal
[9] = molecular target: Torsin-1A (Homo sapiens) (UniProt O14656); assay: small-molecule binders of mutant TOR1A in lysate, primary screen, cell lysate, small-molecule microarray, COS7 lysate, 635/667 nm fluorescence (AID 1150); conditions: COS7 hTOR1A mutant lysate, 635 nm fluorescence, higher = more signal;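 further: score pools 667 nm emission and signal to noise measuring lysate protein binding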
[10] = test system: Sonic hedgehog protein (Shh); assay: small-molecule binders of Shh protein, primary screen, biochemical, small-molecule microarray, 635/667 nm fluorescence (AID 1151); conditions: small-molecule microarray binding, 635 nm fluorescence; higher = more signal;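 further: Shh protein binding to compounds spotted on small-molecule microarray slides; score combines spot fluorescence intensity with signal-to-noise across triplicate slides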
[11] = E. coli DRC41 culture turbidity changes, primary screen, E. coli filamentation inducer project, strain DRC41, OD650, 48 h (AID 1152);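 further: E. coli MC1000 strain DRC41 lacking acrAB efflux pump and sulA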; conditions: E. coli DRC41 (acrAB sulA), higher = more signal, called active from +8 up or from −8 down
[12] = small-molecule binders of probe aLefty1, primary screen, biochemical, small-molecule microarray, 635/667 nm fluorescence (AID 1153); conditions: higher = more signal;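 further: score merges spot fluorescence with signal-to-noise ratio from the scanned slide images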
[13] = PSAC antagonists in infected red cells, primary screen, cell-based, P. falciparum Indochina, OD700, 1 h (AID 1154); conditions: P. falciparum Indochina infected RBC osmotic lysis, higher = more signal, called active from +8 up or from −8 down
[14] = PSAC antagonists in infected red cells, primary screen, cell-based, P. falciparum Indochina, OD700, 2 h (AID 1155);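 further: lysis reports solute entry through the parasite surface anion channel PSAC; channel blockers reduce lysis of infected cells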; conditions: P. falciparum Indochina infected erythrocytes, osmotic lysis OD700; higher = more signal, called active from +8 up or from −8 down
[15] = osmotic lysis modulators in infected erythrocytes, primary screen, PSAC antagonist project, cell-based, P. falciparum Indochina, OD700, 3 h (AID 1156); conditions: higher = more signal, called active from +8 up or from −8 down
[16] = PSAC antagonists in infected red cells, primary screen, cell-based, P. falciparum Indochina, OD700, 18 h (AID 1157); conditions: P. falciparum Indochina infected erythrocytes, osmotic lysis OD700, 18 h; higher = more signal, called active from +8 up or from −8 down
[17] = modulators of S6 phosphorylation in cells, primary screen, cell-based, A549, cytoblot, luminescence, serum-stimulated (AID 1158); conditions: A549 phospho-S6 cytoblot, 5 h, higher = more signal;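 further: serum-stimulated A549 lung adenocarcinoma cells; signal is phosphorylated S6 detected by cytoblot immunostaining with HRP secondary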
[18] = molecular target: NADPH oxidase 2 (Homo sapiens) (UniProt P04839); assay: NOX2-dependent H2O2 signal modulators, primary screen, NOX inhibitor project, cell-based, HEK293-NOX2, PMA-stimulated, Amplex Red fluorescence (AID 1159); conditions: 45 min, higher = more signal, called active from +8 up or from −8 down; further: test concentration not given here
[19] = molecular target: NADPH oxidase 4 (Homo sapiens) (UniProt Q9NPH5); assay: NOX4-dependent H2O2 signal modulators, primary screen, NOX inhibitor project, cell-based, HEK293-NOX4, tetracycline-induced, Amplex Red fluorescence (AID 1160); conditions: 45 min, higher = more signal, called active from +8 up or from −8 down
[20] = molecular target: NADPH oxidase 5 (Homo sapiens) (UniProt Q96PH1); assay: NOX5-dependent H2O2 signal modulators, primary screen, NOX inhibitor project, cell-based, HEK293-NOX5, Amplex Red fluorescence (AID 1161); conditions: HEK293-NOX5, ionomycin, 45 min, higher = more signal
NADPH oxidase 5 (Homo sapiens), sequence (Q96PH1 whole entry, looked up): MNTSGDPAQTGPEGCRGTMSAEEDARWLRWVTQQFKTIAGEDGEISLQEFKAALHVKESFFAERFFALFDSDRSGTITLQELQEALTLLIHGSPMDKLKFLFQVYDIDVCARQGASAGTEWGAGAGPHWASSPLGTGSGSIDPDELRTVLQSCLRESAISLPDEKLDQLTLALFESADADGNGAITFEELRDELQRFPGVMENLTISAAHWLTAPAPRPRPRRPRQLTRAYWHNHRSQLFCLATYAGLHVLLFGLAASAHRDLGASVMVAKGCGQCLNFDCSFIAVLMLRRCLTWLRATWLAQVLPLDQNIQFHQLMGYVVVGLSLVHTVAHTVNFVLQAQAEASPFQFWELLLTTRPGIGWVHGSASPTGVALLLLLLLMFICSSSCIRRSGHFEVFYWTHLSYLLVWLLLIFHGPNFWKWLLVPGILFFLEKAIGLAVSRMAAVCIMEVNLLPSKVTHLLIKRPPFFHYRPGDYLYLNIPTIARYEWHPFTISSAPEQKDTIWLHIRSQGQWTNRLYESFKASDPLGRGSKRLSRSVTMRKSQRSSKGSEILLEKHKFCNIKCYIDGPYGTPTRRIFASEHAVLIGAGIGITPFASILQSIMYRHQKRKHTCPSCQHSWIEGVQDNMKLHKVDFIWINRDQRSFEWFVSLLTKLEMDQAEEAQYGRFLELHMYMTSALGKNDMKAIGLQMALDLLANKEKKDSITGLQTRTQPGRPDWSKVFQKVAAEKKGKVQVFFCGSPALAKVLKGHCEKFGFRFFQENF

NADPH oxidase 4 (Homo sapiens), sequence (Q9NPH5 whole entry, looked up): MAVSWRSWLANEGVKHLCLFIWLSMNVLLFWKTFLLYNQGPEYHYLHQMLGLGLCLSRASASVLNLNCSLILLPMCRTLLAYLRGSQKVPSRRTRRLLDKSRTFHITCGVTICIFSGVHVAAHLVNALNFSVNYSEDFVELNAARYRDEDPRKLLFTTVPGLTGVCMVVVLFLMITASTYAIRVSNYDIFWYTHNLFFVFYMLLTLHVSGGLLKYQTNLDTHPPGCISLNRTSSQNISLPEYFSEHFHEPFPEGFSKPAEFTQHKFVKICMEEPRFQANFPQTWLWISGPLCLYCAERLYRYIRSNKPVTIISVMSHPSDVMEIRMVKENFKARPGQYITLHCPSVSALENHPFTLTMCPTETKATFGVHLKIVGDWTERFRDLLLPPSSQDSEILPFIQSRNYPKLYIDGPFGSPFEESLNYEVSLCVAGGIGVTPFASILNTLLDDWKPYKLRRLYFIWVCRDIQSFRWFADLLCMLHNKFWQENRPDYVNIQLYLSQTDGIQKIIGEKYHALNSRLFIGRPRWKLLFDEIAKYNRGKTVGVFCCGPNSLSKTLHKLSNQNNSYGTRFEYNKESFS
Torsin-1A (Homo sapiens), sequence (O14656 whole entry, looked up): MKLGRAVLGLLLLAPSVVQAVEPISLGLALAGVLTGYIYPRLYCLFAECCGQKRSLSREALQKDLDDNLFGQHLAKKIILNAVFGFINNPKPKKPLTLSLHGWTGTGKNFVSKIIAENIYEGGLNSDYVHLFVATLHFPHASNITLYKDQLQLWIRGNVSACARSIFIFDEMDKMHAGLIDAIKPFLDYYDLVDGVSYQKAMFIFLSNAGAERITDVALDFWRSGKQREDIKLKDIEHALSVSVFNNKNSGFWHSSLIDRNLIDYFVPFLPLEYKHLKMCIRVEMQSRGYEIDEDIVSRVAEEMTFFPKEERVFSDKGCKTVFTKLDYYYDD
NADPH oxidase 2 (Homo sapiens), sequence (P04839 whole entry, looked up): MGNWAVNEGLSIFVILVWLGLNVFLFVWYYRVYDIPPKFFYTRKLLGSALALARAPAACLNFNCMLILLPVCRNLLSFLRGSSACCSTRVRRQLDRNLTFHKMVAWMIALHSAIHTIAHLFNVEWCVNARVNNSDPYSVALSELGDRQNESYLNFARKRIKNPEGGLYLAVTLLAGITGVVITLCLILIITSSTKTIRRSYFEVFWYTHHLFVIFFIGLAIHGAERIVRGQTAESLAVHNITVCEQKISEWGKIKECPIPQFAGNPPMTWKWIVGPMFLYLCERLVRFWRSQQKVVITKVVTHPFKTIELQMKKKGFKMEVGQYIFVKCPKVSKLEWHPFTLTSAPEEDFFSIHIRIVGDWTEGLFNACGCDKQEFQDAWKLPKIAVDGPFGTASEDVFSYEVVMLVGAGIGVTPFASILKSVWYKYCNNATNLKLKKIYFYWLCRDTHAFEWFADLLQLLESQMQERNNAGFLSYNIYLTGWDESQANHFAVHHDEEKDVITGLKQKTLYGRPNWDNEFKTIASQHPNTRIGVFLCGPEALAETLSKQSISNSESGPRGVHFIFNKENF
Streptavidin (Streptomyces avidinii), sequence (P22629 whole entry, looked up): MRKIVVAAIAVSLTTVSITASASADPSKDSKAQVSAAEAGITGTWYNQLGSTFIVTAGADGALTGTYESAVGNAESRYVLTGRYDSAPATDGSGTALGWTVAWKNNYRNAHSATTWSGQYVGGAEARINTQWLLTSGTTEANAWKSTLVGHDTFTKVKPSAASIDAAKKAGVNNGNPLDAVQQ

SMILES | composite z-score [1] | z-score [2] | z-score [3] | z-score [4] | z-score [5] | composite z-score [6] | composite z-score [7] | composite z-score [8] | composite z-score [9] | composite z-score [10] | z-score [11] | composite z-score [12] | z-score [13] | z-score [14] | z-score [15] | z-score [16] | z-score [17] | z-score [18] | z-score [19] | z-score [20]
CC(C)(C)OC(=O)CC[C@]12N=C(c3ccc(OCCCO)cc3)O[C@H]1c1ccccc1N(CCS(=O)(=O)c1ccccc1)C2=O | 0.628 | -2.91 (inactive) | -0.556 (inactive) | 3.64 (inactive) | -1.42 (inactive) | 0.579 | 0.0785 | 0.698 | 0.811 | 1.2 | -1.59 (inactive) | 0.447 | 32.2 (active) | 28.5 (active) | 4.08 (inactive) | 8.71 (active) | -0.321 | -0.859 (inactive) | 1.12 (inactive) | -1.06
[N-]=[N+]=NCc1ccccc1C[C@@]1(C(=O)NCC(O)CO)N=C(c2ccc(OCCCO)cc2)O[C@@H]1c1ccccc1N=[N+]=[N-] (stereo not given in full) | 0.63 | -3.67 (inactive) | -0.68 (inactive) | 0.209 (inactive) | -1.57 (inactive) | 1.89 | 0.475 | 0.73 | 1.07 | -0.762 | 0.458 (inactive) | 0.668 | 30.8 (active) | 28.7 (active) | 1.29 (inactive) | 7.41 (inactive) | 0.345 | -0.00841 (inactive) | 1.21 (inactive) | 0.427
O=C1[C@H]2C=C(Br)[C@H](C[C@@H]2OCCCCO)[C@@]12CO2 | -0.0251 | 0.722 (inactive) | 0.56 (inactive) | 0.22 (inactive) | 0.533 (inactive) | 0.0247 | 0.104 | 0.411 | 0.53 | 0.31 | -1.11 (inactive) | 0.0911 | 1.31 (inactive) | 0.317 (inactive) | 1.17 (inactive) | -0.0393 (inactive) | -0.401 | 0.45 (inactive) | 0.602 (inactive) | 0.188
CCCCN1CC=CC23O[C@@H]4C=CCOC(=O)[C@@H]4[C@H]2C(=O)N(CCCCCO)[C@@H]3C1=O (stereo not given in full) | -0.103 | 0.445 (inactive) | -1.08 (inactive) | -0.761 (inactive) | -0.645 (inactive) | -1.32 | -0.0531 | -0.915 | 1.23 | 1.07 | 0.504 (inactive) | 0.749 | 1.25 (inactive) | 0.882 (inactive) | 1.22 (inactive) | 0.529 (inactive) | 0.0401 | 0.872 (inactive) | 0.381 (inactive) | 1.37
COC(=O)[C@@]1(Cc2ccc(F)cc2)[C@@H]2[C@@H](CC(=O)[C@H]2CC(=O)C(=O)N(C)C)CN1C(=O)c1ccccc1 | 0.618 | -2.42 (inactive) | 0.215 (inactive) | 0.576 (inactive) | 0.245 (inactive) | 1.91 | 0.242 | 0.447 | 0.884 | -0.552 | -1.78 (inactive) | 0.334 | 2.32 (inactive) | 0.723 (inactive) | 0.806 (inactive) | 0.961 (inactive) | -0.761 | 0.366 (inactive) | -0.21 (inactive) | 0.256
COCCOC(=O)N1C(=O)[C@@]2(c3cc(C#CC4=CCCCC4)ccc31)[C@H](C(=O)Nc1nc3ccccc3s1)[C@H]1C(=O)O[C@H](c3ccccc3)[C@H](c3ccccc3)N1[C@@H]2c1ccccc1OCCO | 0.697 | -5.66 (inactive) | -1.29 (inactive) | -0.878 (inactive) | -1.09 (inactive) | 1.19 | 0.973 | 0.0595 | 0.956 | 1.49 | 0.687 (inactive) | 1.43 | 2.84 (inactive) | 0.926 (inactive) | -0.0917 (inactive) | 0.436 (inactive) | 1.93 | 0.102 (inactive) | 0.056 (inactive) | -1.83
COCCOC(=O)N1C(=O)[C@@]2(c3cc(C#CCCO)ccc31)[C@H](c1ccc(OCCO)cc1)N1[C@H](c3ccccc3)[C@H](c3ccccc3)OC(=O)[C@H]1[C@@H]2C(=O)N1CCN(c2ncccn2)CC1 | -0.0738 | -0.361 (inactive) | 0.97 (inactive) | 0.334 (inactive) | 0.653 (inactive) | 0.782 | 0.0947 | 0.546 | 0.28 | 1.43 | -0.304 (inactive) | 0.372 | 5.15 (inactive) | 1.58 (inactive) | -0.325 (inactive) | 0.411 (inactive) | -0.113 | 1.89 (inactive) | 0.925 (inactive) | 1.32
C=CCN1C(=O)[C@]2(O[C@H](CCO)[C@@H]([Si](C)(C)c3ccc(OC)cc3)[C@@H]2C)c2cc(N3CCCCC3=O)ccc21 | 0.193 | -5.37 (inactive) | 0.597 (inactive) | 3.85 (inactive) | 0.22 (inactive) | 0.802 | 0.103 | 1.1 | 0.364 | 2.24 | 0.143 (inactive) | 0.0004 | 4.68 (inactive) | 2.25 (inactive) | -0.328 (inactive) | 1.7 (inactive) | 1.14 | 0.972 (inactive) | 0.43 (inactive) | 0.801
COc1ccc(C(O)C2C=CC3C(=O)N(C)C(=O)C3N2N2CCCCC2)c2ccccc12 (stereo not given) | 0.533 | 0.221 (inactive) | 0.28 (inactive) | 1.39 (inactive) | 0.426 (inactive) | 1.25 | 0.111 | 0.466 | 0.66 | -0.474 | -1.53 (inactive) | 0.517 | 1.24 (inactive) | 1.05 (inactive) | 1.01 (inactive) | 0.778 (inactive) | -1.08 | 0.273 (inactive) | -1.72 (inactive) | 1.03
